From PMC7862700, “An all-to-all approach to the identification of sequence-specific readers for epigenetic DNA modifications on cytosine” come the findings set out here.

What all share (test): DAPPL (digital affinity profiling via proximity ligation, sequencing); 10 mM Tris-HCl pH 7.5, 50 mM NaCl, 1 mM DTT, 4% glycerol, room temperature, 30 min; GST-TFs on glutathione beads, 16-mer random dsDNA library, 0.1% formaldehyde crosslink after washing; high values mean tight binding
For one assay, the target named is T1, FLI1 (Homo sapiens, UniProt Q01543 1-452).
T1 sequence: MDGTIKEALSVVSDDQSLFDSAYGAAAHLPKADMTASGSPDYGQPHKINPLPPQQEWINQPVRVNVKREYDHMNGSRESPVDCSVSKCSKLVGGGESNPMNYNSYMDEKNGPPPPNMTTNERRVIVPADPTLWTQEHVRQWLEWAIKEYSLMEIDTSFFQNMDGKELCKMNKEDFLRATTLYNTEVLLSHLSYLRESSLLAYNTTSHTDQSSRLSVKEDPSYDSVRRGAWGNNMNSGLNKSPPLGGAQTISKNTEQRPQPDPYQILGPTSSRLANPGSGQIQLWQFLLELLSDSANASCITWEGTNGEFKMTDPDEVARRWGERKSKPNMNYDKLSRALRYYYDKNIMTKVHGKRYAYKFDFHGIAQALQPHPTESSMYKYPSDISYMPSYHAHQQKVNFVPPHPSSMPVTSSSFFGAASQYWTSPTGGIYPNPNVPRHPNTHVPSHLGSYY
The settings on record: protein: recombinant; tags: N-terminal GST; dsDNA, one strand shown. The method, boiled down:
(§1)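 Pools were built from human transcription factors expressed in yeast as GST fusions, captured on glutathione beads and DNA-barcoded, along with a tag-only sample. Incubation with 200 nmole of a 16-mer random double-stranded DNA library lasted 30 min at room temperature in Tris/NaCl/DTT/glycerol buffer, and was followed by washing, 0.1% formaldehyde crosslinking, proximity ligation, PCR amplification and Illumina NextSeq500 sequencing. Binding signal is the quotient of each hexamer's read frequency for a factor and its frequency for the tag-only sample.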

A further assay concerns the target T2, ELK1 (Homo sapiens, UniProt P19419 1-428).
T2 sequence: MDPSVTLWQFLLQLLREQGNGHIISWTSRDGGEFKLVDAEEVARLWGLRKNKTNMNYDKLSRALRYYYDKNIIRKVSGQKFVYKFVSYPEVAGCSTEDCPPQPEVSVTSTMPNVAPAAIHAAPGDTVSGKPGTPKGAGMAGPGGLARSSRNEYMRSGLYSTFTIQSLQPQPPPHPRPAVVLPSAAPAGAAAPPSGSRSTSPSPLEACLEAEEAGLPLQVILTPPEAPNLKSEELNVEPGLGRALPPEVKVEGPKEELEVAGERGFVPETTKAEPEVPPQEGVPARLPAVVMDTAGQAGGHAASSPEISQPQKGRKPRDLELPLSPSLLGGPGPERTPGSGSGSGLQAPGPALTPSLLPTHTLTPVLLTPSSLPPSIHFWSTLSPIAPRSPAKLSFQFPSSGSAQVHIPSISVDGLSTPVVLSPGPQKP
To be noted: protein: recombinant; tags: N-terminal GST; dsDNA, one strand shown. The method, boiled down:
as §1

The next assay addresses T3, GABPA (Homo sapiens, UniProt Q06546 1-454).
T3 sequence: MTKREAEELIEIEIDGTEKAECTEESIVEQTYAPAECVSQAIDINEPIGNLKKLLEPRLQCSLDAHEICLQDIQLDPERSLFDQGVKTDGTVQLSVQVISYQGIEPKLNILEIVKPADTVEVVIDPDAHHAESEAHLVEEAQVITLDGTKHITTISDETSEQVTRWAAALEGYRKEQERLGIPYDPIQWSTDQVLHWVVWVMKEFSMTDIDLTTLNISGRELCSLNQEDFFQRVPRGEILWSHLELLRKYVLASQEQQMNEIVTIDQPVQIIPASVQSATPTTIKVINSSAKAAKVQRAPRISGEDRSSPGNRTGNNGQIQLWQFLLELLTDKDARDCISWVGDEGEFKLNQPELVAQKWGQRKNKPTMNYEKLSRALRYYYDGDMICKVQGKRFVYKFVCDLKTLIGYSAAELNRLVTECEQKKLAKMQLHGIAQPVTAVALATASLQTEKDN
To be noted: protein: recombinant; tags: N-terminal GST; dsDNA, one strand shown. The method, boiled down:
as §1

The target in a further assay is T4, ERG (Homo sapiens, UniProt P11308 1-479).
T4 sequence: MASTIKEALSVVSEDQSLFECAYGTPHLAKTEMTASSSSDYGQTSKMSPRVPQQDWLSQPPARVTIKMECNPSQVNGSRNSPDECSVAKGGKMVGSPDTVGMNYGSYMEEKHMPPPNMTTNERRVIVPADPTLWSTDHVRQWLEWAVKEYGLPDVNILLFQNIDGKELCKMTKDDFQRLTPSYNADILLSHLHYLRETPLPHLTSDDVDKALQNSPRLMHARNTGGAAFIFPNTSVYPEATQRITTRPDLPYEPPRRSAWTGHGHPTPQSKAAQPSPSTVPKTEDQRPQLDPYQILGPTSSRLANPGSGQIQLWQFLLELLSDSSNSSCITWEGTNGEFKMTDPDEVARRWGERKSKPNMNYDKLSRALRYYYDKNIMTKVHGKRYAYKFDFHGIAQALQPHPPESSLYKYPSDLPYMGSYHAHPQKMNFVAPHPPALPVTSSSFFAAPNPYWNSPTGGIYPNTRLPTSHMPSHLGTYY
The settings on record: protein: recombinant; tags: N-terminal GST; dsDNA, one strand shown. The method, boiled down:
as §1

The target of a further assay is ELF1 (Homo sapiens, UniProt P32519 1-619). The settings on record: protein: recombinant; tags: N-terminal GST; dsDNA, one strand shown. Summed up:
as §1

A further assay addresses T5, EHF (Homo sapiens, UniProt Q9NZC4 1-300).
T5 sequence: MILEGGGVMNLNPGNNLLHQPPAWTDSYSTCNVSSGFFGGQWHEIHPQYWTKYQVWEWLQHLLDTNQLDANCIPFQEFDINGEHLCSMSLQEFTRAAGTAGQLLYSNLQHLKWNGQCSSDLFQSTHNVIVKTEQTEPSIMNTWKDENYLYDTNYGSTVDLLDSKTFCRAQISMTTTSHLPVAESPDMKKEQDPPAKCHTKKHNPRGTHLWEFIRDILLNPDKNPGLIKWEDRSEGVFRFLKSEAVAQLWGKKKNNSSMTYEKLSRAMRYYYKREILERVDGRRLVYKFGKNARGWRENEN
To be noted: protein: recombinant; tags: N-terminal GST; dsDNA, one strand shown. The method, boiled down: as §1

The target in another assay is SPI1 (Homo sapiens, UniProt P17947 1-270). The settings on record: protein: recombinant; tags: N-terminal GST; dsDNA, one strand shown. Summed up:
as §1

In another assay the target is SPIB (Homo sapiens, UniProt Q01892 1-262). The settings on record: protein: recombinant; tags: N-terminal GST; dsDNA, one strand shown. The method, boiled down: as §1
Chain of SPIB (Q01892 whole entry): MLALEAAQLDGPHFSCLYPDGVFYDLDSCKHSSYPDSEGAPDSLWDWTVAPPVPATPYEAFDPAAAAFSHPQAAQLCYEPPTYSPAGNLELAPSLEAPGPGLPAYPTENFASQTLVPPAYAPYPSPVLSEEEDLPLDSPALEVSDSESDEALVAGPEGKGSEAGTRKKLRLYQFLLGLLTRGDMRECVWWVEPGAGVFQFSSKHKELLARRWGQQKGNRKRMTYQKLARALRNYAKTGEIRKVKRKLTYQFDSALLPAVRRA
The next assay addresses T6, ELK3 (Homo sapiens, UniProt P41970 1-407).
T6 sequence: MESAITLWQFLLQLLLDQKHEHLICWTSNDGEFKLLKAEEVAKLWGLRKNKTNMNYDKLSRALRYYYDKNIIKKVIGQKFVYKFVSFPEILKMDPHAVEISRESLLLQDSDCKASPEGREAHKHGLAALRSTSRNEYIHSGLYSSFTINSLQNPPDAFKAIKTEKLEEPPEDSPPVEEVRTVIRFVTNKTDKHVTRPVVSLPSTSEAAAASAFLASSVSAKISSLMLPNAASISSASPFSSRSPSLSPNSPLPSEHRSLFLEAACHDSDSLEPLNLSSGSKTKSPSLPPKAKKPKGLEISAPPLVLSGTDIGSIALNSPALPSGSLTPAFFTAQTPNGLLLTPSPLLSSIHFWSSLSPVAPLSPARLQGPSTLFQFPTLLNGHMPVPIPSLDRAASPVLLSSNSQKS
To be noted: protein: recombinant; tags: N-terminal GST; dsDNA, one strand shown. Summed up: as §1

The target of another assay is T7, FEV (Homo sapiens, UniProt Q99581 1-238).
T7 sequence: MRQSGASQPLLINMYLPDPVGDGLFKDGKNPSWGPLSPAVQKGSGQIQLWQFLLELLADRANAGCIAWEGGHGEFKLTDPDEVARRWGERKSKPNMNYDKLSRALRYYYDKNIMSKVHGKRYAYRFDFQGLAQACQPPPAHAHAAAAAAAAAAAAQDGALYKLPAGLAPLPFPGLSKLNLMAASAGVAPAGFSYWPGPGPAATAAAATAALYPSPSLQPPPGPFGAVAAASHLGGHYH
To be noted: protein: recombinant; tags: N-terminal GST; dsDNA, one strand shown. The method, boiled down:
as §1

Another assay has as its target ETV5 (Homo sapiens, UniProt P41161 1-510). The settings on record: protein: recombinant; tags: N-terminal GST; dsDNA, one strand shown. Summed up:
as §1

In another assay the target is HSF1 (Homo sapiens, UniProt Q00613 1-529). To be noted: protein: recombinant; tags: N-terminal GST; chain copies: 3; dsDNA, one strand shown. The method, boiled down:
as §1

A further assay concerns the target T8, SPIC (Homo sapiens, UniProt Q8N5J4 1-248).
T8 sequence: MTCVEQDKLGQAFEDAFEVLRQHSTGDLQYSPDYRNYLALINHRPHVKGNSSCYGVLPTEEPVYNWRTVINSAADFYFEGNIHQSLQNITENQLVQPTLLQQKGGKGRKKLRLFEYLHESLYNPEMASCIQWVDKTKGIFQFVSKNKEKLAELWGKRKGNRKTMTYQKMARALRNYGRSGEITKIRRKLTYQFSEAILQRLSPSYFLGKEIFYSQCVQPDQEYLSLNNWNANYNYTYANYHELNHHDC
The settings on record: protein: recombinant; tags: N-terminal GST; dsDNA, one strand shown. Summed up: as §1

In a further assay the target is ELF4 (Homo sapiens, UniProt Q99607 1-663). The settings on record: protein: recombinant; tags: N-terminal GST; dsDNA, one strand shown. Summed up:
as §1

A further assay deals with T9, ELK4 (Homo sapiens, UniProt P28324-2 1-405).
T9 sequence: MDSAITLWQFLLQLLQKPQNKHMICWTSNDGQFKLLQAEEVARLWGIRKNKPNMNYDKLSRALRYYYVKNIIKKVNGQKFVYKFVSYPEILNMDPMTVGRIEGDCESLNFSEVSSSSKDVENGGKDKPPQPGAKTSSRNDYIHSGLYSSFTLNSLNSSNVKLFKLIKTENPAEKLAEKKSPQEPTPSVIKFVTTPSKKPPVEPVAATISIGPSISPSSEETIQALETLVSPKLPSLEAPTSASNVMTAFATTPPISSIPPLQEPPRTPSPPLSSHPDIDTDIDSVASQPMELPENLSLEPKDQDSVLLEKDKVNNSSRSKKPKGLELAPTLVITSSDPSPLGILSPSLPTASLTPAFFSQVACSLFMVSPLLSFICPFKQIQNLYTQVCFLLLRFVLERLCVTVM
To be noted: protein: recombinant; tags: N-terminal GST; dsDNA, one strand shown. Summed up: as §1

The next assay has as its target T10, ETV2 (Homo sapiens, UniProt O00321 1-342).
T10 sequence: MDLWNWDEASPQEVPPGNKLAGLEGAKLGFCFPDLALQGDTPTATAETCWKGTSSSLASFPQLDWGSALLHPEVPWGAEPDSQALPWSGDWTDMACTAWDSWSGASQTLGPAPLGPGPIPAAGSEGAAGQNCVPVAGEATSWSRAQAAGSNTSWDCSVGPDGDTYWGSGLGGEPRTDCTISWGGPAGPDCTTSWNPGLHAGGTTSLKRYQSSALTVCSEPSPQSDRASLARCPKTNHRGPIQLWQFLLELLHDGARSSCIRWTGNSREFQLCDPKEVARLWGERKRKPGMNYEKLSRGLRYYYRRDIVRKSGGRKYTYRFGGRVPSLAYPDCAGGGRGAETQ
To be noted: protein: recombinant; tags: N-terminal GST; dsDNA, one strand shown. Summed up: as §1

Another assay addresses T11, ELF3 (Homo sapiens, UniProt P78545 1-371).
T11 sequence: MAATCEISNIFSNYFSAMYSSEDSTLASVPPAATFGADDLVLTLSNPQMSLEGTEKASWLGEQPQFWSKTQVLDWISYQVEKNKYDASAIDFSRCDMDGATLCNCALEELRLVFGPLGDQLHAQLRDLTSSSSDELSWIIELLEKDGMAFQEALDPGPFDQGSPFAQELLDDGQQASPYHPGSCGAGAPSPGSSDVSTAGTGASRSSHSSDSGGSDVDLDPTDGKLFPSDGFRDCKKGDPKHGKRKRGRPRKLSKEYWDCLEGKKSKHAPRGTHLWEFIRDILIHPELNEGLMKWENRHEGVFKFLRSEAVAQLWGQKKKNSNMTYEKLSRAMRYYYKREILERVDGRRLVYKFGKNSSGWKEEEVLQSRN
The settings on record: protein: recombinant; tags: N-terminal GST; dsDNA, one strand shown. The method, boiled down: as §1

The target in another assay is CRX (Homo sapiens, UniProt O43186 1-299). The settings on record: protein: recombinant; tags: N-terminal GST; dsDNA, one strand shown. Summed up:
as §1

The target in a further assay is ETV1 (Homo sapiens, UniProt P50549 1-477). To be noted: protein: recombinant; tags: N-terminal GST; dsDNA, one strand shown. Summed up:
as §1

Chain of ELF1 (P32519 whole entry): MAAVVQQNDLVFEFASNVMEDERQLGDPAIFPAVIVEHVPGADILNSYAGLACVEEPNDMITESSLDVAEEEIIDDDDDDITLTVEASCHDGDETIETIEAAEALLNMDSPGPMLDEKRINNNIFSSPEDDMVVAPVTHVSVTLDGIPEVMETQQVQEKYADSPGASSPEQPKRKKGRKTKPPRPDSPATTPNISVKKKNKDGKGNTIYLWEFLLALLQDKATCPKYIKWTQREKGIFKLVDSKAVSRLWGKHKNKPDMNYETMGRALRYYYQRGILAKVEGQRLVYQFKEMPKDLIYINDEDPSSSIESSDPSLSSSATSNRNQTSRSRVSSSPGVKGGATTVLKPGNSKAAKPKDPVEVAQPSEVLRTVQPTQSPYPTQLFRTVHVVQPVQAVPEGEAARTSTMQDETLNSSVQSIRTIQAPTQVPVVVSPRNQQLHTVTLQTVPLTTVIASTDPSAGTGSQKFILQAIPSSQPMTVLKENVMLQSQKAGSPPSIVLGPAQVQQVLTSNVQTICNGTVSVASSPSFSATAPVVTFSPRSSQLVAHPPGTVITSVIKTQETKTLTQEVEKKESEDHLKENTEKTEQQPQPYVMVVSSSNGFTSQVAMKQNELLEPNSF
Chain of ETV5 (P41161 whole entry): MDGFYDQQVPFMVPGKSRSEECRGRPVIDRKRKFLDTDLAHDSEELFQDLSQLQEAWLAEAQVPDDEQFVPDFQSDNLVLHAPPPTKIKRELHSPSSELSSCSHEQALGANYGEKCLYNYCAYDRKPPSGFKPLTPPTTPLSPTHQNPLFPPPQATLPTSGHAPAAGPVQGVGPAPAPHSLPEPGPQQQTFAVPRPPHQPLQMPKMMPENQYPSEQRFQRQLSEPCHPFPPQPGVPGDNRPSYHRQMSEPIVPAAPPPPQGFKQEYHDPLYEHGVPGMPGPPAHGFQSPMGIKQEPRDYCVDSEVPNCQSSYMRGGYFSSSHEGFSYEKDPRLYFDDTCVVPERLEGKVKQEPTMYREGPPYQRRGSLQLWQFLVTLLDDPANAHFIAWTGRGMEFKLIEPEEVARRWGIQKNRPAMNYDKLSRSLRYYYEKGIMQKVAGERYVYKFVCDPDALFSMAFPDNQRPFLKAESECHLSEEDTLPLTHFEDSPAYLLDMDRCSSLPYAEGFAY
Chain of ETV1 (P50549 whole entry): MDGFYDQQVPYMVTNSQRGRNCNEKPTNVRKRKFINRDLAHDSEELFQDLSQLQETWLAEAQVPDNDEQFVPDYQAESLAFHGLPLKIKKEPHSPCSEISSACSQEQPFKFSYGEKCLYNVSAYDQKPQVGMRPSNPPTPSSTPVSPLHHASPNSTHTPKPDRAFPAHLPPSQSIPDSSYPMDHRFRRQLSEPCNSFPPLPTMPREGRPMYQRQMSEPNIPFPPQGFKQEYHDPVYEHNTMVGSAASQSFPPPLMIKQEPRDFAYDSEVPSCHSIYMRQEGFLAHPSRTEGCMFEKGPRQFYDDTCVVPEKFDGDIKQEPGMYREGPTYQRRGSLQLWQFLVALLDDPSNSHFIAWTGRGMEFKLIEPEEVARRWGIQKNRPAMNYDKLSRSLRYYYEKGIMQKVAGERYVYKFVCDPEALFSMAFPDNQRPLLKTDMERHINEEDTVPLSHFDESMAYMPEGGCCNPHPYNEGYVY
Chain of ELF4 (Q99607 whole entry): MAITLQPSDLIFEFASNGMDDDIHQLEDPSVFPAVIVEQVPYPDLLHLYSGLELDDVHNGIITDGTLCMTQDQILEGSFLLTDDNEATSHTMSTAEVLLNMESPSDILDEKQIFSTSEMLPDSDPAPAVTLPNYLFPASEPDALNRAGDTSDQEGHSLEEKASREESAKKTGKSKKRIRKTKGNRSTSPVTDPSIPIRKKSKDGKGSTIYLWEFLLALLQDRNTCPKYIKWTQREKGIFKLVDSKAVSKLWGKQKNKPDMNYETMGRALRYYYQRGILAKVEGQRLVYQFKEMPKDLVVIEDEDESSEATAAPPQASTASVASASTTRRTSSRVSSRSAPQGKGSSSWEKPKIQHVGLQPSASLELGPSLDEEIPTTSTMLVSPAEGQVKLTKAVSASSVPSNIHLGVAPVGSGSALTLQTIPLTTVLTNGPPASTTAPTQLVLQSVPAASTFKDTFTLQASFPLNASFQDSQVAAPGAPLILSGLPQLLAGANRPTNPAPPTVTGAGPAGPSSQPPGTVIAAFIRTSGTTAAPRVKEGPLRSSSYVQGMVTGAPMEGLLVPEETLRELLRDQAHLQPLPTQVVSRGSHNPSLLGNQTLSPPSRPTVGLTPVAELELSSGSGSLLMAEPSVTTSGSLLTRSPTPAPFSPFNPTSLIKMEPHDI
Chain of HSF1 (Q00613 whole entry): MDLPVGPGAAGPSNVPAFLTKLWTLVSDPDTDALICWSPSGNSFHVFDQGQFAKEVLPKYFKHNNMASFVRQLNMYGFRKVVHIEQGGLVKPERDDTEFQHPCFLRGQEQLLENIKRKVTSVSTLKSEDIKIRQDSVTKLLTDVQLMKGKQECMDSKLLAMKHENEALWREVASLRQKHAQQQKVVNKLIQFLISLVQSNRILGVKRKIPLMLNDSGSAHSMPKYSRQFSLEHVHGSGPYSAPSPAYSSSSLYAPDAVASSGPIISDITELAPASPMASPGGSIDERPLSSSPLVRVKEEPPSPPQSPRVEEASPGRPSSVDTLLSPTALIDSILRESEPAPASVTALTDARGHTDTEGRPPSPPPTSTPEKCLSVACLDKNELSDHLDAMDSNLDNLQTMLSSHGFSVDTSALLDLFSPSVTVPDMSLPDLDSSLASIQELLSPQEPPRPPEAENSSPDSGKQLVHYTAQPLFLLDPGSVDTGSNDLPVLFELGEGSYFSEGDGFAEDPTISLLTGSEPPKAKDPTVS
Chain of CRX (O43186 whole entry): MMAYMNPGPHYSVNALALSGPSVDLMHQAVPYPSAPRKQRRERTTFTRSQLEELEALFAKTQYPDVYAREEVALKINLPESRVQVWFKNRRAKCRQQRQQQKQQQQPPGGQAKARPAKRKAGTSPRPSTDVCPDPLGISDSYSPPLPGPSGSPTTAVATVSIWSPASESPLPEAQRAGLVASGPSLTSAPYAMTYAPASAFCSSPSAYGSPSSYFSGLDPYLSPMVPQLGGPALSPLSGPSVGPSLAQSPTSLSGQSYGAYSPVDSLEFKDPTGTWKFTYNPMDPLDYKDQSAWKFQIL

As to ACCTAT, the binding signal was 1.18 fold enrichment (6-mer frequency, TF over GST control) in the assay with FLI1; 1.26 fold enrichment (6-mer frequency, TF over GST control) with ELK1; 1.16 fold enrichment (6-mer frequency, TF over GST control) in the assay with GABPA; 1.07 fold enrichment (6-mer frequency, TF over GST control) with ERG; 1.21 fold enrichment (6-mer frequency, TF over GST control) in the assay with ELF1; 1.21 fold enrichment (6-mer frequency, TF over GST control) with EHF. The binding signal with SPI1 is 1.17 fold enrichment (6-mer frequency, TF over GST control); with SPIB, 1.15 fold enrichment (6-mer frequency, TF over GST control); with ELK3, 1.17 fold enrichment (6-mer frequency, TF over GST control); with FEV it was 1.15 fold enrichment (6-mer frequency, TF over GST control); with ETV5 it was 1.14 fold enrichment (6-mer frequency, TF over GST control); with HSF1, 1.05 fold enrichment (6-mer frequency, TF over GST control). The binding signal in the assay with SPIC was 1.11 fold enrichment (6-mer frequency, TF over GST control); with ELF4, 1.24 fold enrichment (6-mer frequency, TF over GST control); with ELK4 it was 1.13 fold enrichment (6-mer frequency, TF over GST control); in the assay with ETV2 it was 1.28 fold enrichment (6-mer frequency, TF over GST control); in the assay with ELF3, 1.24 fold enrichment (6-mer frequency, TF over GST control); with CRX it was 1.09 fold enrichment (6-mer frequency, TF over GST control). Moreover, the binding signal with ETV1 was 1.21 fold enrichment (6-mer frequency, TF over GST control).
